PI5P4Ka inh: blocks human PI5P4K alpha kinase activity | actives 1.2% (n = 330,000) | max response, % | AID 652105 | PI5P4Kalpha enzyme, ADP-Glo luminescence, 60 min; stronger effect = lower value | P48426; active = max response of -50% or lower; inconclusive = between -30% and -50%; inactive = -30% or higher; note: value at the top dose of about 77 µM; % is set by controls: 0 for no effect and ±100 for the full control effect
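Quantitative HTS of the MLSMR library against PI5P4Kalpha with substrate. ATP added last at 5 microM final; room temperature, 60 minutes. Remaining ATP depleted, ADP converted and read as luminescence.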
WRN helicase inh-1: inhibitors of human WRN helicase; WRN helicase unwinding, fluorescent forked duplex, kinetic; Potency, µM (highest dose often 114 µM), for inactives: top-dose activity change, negative = inhibition, actives largely listed as inhibitors; actives 0.46% (n = 360,000); AID 651768; note: potency is the fitted concentration of half-maximal effect; % is set by controls: 0 for no effect and ±100 for the full control effect; nearly all actives have a fitted effect of over 55% in size
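WRN at 20 nM final preincubated with compound 15 min at room temperature; reaction started with 100 nM fluorophore/quencher forked duplex oligonucleotide and 2 mM ATP final. Unwinding followed kinetically by red fluorescence (ex 525, em 598 nm).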
POLB inh: blocks human DNA polymerase beta activity; P06746; actives 1.3% (n = 340,000); AID 485314; Potency, µM (top dose mostly 114 µM), without a hit: top-dose activity change, negative = inhibition, hits mostly inhibitors; Pol beta primer extension/strand displacement, fluorescence kinetic; note: potency is the fitted concentration of half-maximal effect; % is set by controls: 0 for no effect and ±100 for the full control effect
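10 nM enzyme + cpd, 15 min RT; start with substrate 50 nM final; read 0 min and after 10 min RT. Corrected, normalized data; 4-parameter Hill curve fit.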
Pol iota inh: blocks human DNA polymerase iota activity | Q9UNA4 | Pol iota fluorescent replication assay, 10 min | Potency, µM (top dose mostly 115 µM), without a hit: at the top dose activity, negative = inhibition, usual class: inhibitors | actives 1% (n = 390,000); note: potency is the fitted concentration of half-maximal effect
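Pol iota at 10 nM preincubated 15 min with compounds at room temperature; reaction started with fluorescent substrate, 50 nM final. Fluorescence read kinetically at 0 and 10 min; buffer-only wells as negative control.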
POLK inh: blocks human DNA polymerase kappa activity. Q9UBT6. purified Pol kappa, fluorescent DNA synthesis assay, 10 min. Potency, µM (doses to about 107 µM), without a hit: top-dose activity, negative = inhibition, hits mostly inhibitors. actives 0.53% (n = 400,000). AID 588579; note: potency is the fitted concentration of half-maximal effect; % is set by controls: 0 for no effect and ±100 for the full control effect
Target sequence (Q9UBT6 whole entry, looked up): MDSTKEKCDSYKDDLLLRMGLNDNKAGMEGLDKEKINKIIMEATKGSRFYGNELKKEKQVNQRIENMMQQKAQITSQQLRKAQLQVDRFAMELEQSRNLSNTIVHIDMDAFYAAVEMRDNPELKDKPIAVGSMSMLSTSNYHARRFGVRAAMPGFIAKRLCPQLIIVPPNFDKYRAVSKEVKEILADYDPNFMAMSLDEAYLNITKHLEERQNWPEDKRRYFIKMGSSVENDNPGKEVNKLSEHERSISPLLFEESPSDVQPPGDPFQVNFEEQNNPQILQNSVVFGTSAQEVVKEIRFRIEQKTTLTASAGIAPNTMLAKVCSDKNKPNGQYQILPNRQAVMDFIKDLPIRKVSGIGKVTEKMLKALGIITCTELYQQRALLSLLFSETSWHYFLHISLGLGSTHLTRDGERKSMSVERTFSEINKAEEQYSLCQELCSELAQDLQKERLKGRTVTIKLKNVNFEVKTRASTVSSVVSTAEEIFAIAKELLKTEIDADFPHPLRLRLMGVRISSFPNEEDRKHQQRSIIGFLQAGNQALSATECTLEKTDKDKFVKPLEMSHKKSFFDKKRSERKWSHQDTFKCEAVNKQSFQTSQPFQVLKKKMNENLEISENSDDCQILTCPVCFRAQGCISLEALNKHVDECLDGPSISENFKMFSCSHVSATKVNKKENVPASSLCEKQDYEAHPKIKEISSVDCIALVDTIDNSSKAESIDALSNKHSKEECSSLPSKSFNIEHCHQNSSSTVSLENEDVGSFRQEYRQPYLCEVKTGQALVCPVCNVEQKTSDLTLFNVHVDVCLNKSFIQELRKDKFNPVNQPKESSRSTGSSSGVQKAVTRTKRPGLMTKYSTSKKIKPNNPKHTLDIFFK
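Here, compound and 10 nM enzyme are combined for 15 min at room temperature; adding 50 nM substrate (final) starts DNA synthesis, tracked by fluorescence at 0 and 10 min against buffer-only wells.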
Pol eta inh: blocks human DNA polymerase eta activity | Potency, µM (titrated, usually from 114 µM), inactives show at the highest dose activity change, negative = inhibition, hits mostly inhibitors | actives 1.2% (n = 390,000) | AID 588591 | recombinant Pol eta, fluorescent DNA replication assay | Q9Y253; note: potency is the fitted concentration of half-maximal effect; % is set by controls: 0 for no effect and ±100 for the full control effect
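Fluorescent replication assay: 50 nM final substrate added after a 15 min room-temperature compound preincubation with 10 nM enzyme. Signal taken at 0 min and again at 10 min.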
WRN helicase inh-2: WRN helicase inhibition, cherry-pick retest; shares compounds with WRN helicase inh-1; WRN helicase DNA unwinding, fluorescence kinetic; Potency, µM (titrated, usually from 57.1 µM), without a hit: top-dose activity, negative = inhibition, actives largely listed as inhibitors; actives 63% (n = 610); AID 720497; note: potency is the fitted concentration of half-maximal effect; nearly all actives have a fitted effect of over 65% in size
TO displacement: binds DNA, flagged in WRN inhibitor counterscreen. shares compounds with WRN helicase inh-1. thiazole orange DNA binding displacement, fluorescence. Potency, µM (highest dose often 57.1 µM), for the others: top-dose activity change, negative = inhibition, hits mostly inhibitors. actives 10% (n = 610);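 note: drop in dye fluorescence marks compound binding to DNA; potency is the fitted concentration of half-maximal effect; % is set by controls: 0 for no effect and ±100 for the full control effect; nearly all actives have a fitted effect of over 60% in size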
BLM helicase inh: blocks human BLM helicase in WRN counterscreen | shares compounds with WRN helicase inh-1 | Recombinant BLM helicase DNA unwinding, red fluorescence | Potency, µM (titrated, usually from 57.1 µM), for the others: at the highest dose activity change, negative = inhibition, usual class: inhibitors | actives 60% (n = 610); note: potency is the fitted concentration of half-maximal effect; nearly all actives have a fitted effect of over 60% in size
ADP-Glo counter: ADP-Glo luciferase interference, PI5P4K counter-screen | shares compounds with PI5P4Ka inh | Potency, µM (highest dose often 76.9 µM), for inactives: at the top dose activity change, negative = inhibition, usual class: inhibitors | 1,100 tested, under 10 active | ADP-Glo detection counter-screen, luciferase luminescence, no enzyme
The depositor's hits bear a star; ? = inconclusive; · = no result shown; [ ] = remark or other dose. This is a sample that favours compounds with a hit; in the whole collection about 2.8% have one here. Unless noted, calls come from the whole dose curve; as a rule, active = well fitted curve in the direction sought with a large enough effect; inconclusive = small, poorly fitted or top-dose-only effect, or another doubt; inactive = no such curve, though single readings can be large; an effect the other way counts as inactive or inconclusive.

SMILES | PI5P4Ka inh | WRN helicase inh-1 | POLB inh | Pol iota inh | POLK inh | Pol eta inh | ADP-Glo counter | others
COc1ccc(/C=C2\C(=N)N3N=C(CC(=O)N4CCOCC4)SC3=NC2=O)cc1 | -4 | 11% | 3% | ? | 0% | -7% | ·
Nn1c(SCC(=O)NC(=O)NCc2ccco2)nnc1-c1ccc(OC(F)F)cc1 | -67* | -4%[11.6 µM] | ? | ? | ? | 8.9µM* | -6%
Cc1ccc(CCNC(=O)c2ccc(CSCc3ccc(C)cc3)o2)cc1 | · | · | 21% | ? | -2%[60.1 µM] | -12% | ·
Cc1ccc(NC2=CC(=O)C(=O)c3ccccc32)c(C)c1 | 4 | 1% | · | 44% | 1% | -31% | ·
CCOC(=O)c1cc(S(=O)(=O)Nc2cc(C)c(Cl)cc2OC)[nH]n1 | · | · | -19% | 25% | -5%[60.1 µM] | 1% | ·
CCc1nnc(NC(=O)c2cc(-c3ccc(C)o3)nc3ccccc23)s1 | -55* | ? | · | 8% | -10% | -4% | 5% | WRN helicase inh-2=?;TO displacement=-13%;BLM helicase inh=-5%
c1ccc(CNc2nc(NCC3CC3)nc3cc(-c4ccccc4)sc23)cc1 | · | -11% | · | · | · | · | -7%
Cc1cc(NS(=O)(=O)c2ccc(NC(=O)/C=C/c3ccc(Br)cc3)cc2)no1 | -2 | ? | 12% | 14% | -2% | 6% | · | WRN helicase inh-2=-27%;TO displacement=-14%;BLM helicase inh=?
COc1ccc(OC)c2sc(N(Cc3cccnc3)C(C)=O)nc12 | · | · | 8% | -21% | 0%[60.1 µM] | -22% | ·
Cc1nnc(-c2ccccc2)nc1N(C)C | -68* | 4% | 8% | 115% | -1% | -22% | -2%
O=C(NCCCN1CCOCC1)c1sc2cc([N+](=O)[O-])ccc2c1Cl | -68* | 28µM* | 89% | 59% | -1% | -14% | -1% | WRN helicase inh-2=-12%;TO displacement=-15%;BLM helicase inh=?
O=S1(=O)CCOC[C@H](c2ccccc2)N1Cc1ccc(Cl)cc1Cl | · | · | · | -4% | -10% | · | ·
O=C1C=C(Nc2ccc(F)cc2)c2ccccc2C1=O | -9 | -8% | · | 1% | -16% | ? | ·
Cc1nc(-c2cccc(C(F)(F)F)c2)sc1C(=O)O | -50* | -26%[57.1 µM] | 43% | 84% | -4% | -10% | 2%
CC(=O)Nc1cc(NC(C)=O)cc(C(=O)N2CCCC3CCCCC32)c1 (stereo not given) | -65* | ? | ? | 14µM* | 79µM* | 22µM* | 0%
Cc1cccc(N=c2oc3cc(O)ccc3cc2C(N)=O)c1 | -55* | -10% | 10% | -4% | -5% | -10% | 5%
Cc1ccc(-c2cc(C(=O)O)c3cc(Br)ccc3n2)o1 | -69* | 35µM* | 22µM* | ? | ? | 20µM* | 0% | WRN helicase inh-2=15µM*;TO displacement=-10%;BLM helicase inh=?

Source: PubChem (National Center for Advancing Translational Sciences (NCATS))
